Consider 39 sequences from the OligoGym collection.
Also: reference of the scale not given here.

The first assay deals with SCGB3A1. Put plainly: pooled miR-30 sensor sort-seq; sequence = guide strand. The following applies: shRNA.
Consider TTCACGGGGATGCCCAGGCTGC, for which the sensor-assay potency score (higher = more potent) was -1.89.

In turn, TATGAGGTGGTTCACGGGGATG displayed a sensor-assay potency score (higher = more potent) of -2.01.

Turning to AAGAAAGCAGCAGCGGAGCTGC, the sensor-assay potency score (higher = more potent) was -0.859.

TCTATGAGGTGGTTCACGGGGA displayed a sensor-assay potency score (higher = more potent) of -0.221.

As for TCCAGCGCAGCGACAGGCTGGG, the sensor-assay potency score (higher = more potent) is -1.47.

Sequence CTCAGCAGGAGCTTCAGCGGGT returned a sensor-assay potency score (higher = more potent) of -1.59.

The sequence AAAGCAGCAGCGGAGCTGCAGG yielded a sensor-assay potency score (higher = more potent) of -1.3.

On to TCAGCCACACACTTCTGGGAGC, for which the sensor-assay potency score (higher = more potent) is -1.19.

In turn, TAAGAAAGCAGCAGCGGAGCTG registered a sensor-assay potency score (higher = more potent) of -0.766.

Turning to CAGCTCAGCCACACACTTCTGG, the sensor-assay potency score (higher = more potent) was -1.81.

In turn, AGCTCAGCCACACACTTCTGGG showed a sensor-assay potency score (higher = more potent) of -1.63.

The sequence ACTAAGAAAGCAGCAGCGGAGC showed a sensor-assay potency score (higher = more potent) of -1.78.

A further assay addresses SCN10A. The assay is described as above. The following applies: shRNA.
TTGACTTTCACATTGACCCAGA returned a sensor-assay potency score (higher = more potent) of 0.154.

The sequence TTAGACAAAATCCTCTTGCCAG came in with a sensor-assay potency score (higher = more potent) of -0.449.

In turn, TTGGTCATCAGTCTCCACCATC yielded a sensor-assay potency score (higher = more potent) of -1.09.

On to TAATGCTCTAAGAACTCTGAAT, for which the sensor-assay potency score (higher = more potent) is -0.877.

As for TTAACCAAAATAGTGACCGTAA, the sensor-assay potency score (higher = more potent) is 0.123.

As to TTGTCCTGCATCGAATGCCGAG, the sensor-assay potency score (higher = more potent) was -1.18.

TAGTGCTGCTAGCACCTCCTGC: the sensor-assay potency score (higher = more potent) is -0.978.

TATGATACTGACAACACTCATT came in with a sensor-assay potency score (higher = more potent) of -0.905.

The sequence TTGAGCTTCACCCACATGGGGC returned a sensor-assay potency score (higher = more potent) of -0.622.

TTGCTTCTCTATCTCCACCAGT yielded a sensor-assay potency score (higher = more potent) of -0.403.

As for TATTCCAGAATCTTCGCTGTGA, the sensor-assay potency score (higher = more potent) worked out at 0.727.

For TTCAGCACCATAAATGTCCGGT, the sensor-assay potency score (higher = more potent) turned out to be 0.128.

The target of the next assay is SCN2B. Described as above. Conditions: shRNA.
In turn, TTGTCTGTCTGCTTAACCTGAC yielded a sensor-assay potency score (higher = more potent) of -0.0966.

Consider TTGCACTCCTGGTAAGTCCAGT, for which the sensor-assay potency score (higher = more potent) was found to be 0.119.

Sequence TATAGCACACACAACCAAGAAA showed a sensor-assay potency score (higher = more potent) of -1.12.

TTGCAAAAGAAACTCAGTCTGC: the sensor-assay potency score (higher = more potent) was -0.173.

For the sequence TTTTTTTCTCCTCACACACTTG, the sensor-assay potency score (higher = more potent) was -1.04.

Sequence TTCCCTGAGAACTCCACGCGGT gave a sensor-assay potency score (higher = more potent) of -0.473.

TATATCTATACCTAGAGAGAGA registered a sensor-assay potency score (higher = more potent) of -1.18.

Regarding TTAATTAGGAGGAAGAGACAGA, the sensor-assay potency score (higher = more potent) is -0.125.

On to TTGATTGGCAGTTAGGTACTGA, for which the sensor-assay potency score (higher = more potent) is 0.514.

In the case of ATTGTCTGTCTGCTTAACCTGA, the sensor-assay potency score (higher = more potent) is -0.931.

Sequence TTGTGGTTCACTGTGTAGCAGG had a sensor-assay potency score (higher = more potent) of -0.841.

In turn, TAAACTGGAAATAACTGTGAAG had a sensor-assay potency score (higher = more potent) of -0.894.

For another assay, the target named is SCN4A. The description is as above. The following applies: shRNA.
Consider TTGTACAGGATGTCCACCTTGA, for which the sensor-assay potency score (higher = more potent) was 0.539.

The sequence TTGATGAGCATGTTCAGCGTTG displayed a sensor-assay potency score (higher = more potent) of -0.377.

TGCAGTAGTAGAACTTGCCGGC had a sensor-assay potency score (higher = more potent) of 0.0253.
